This note sets out measurements from PubChem BioAssay AID686960 (The Scripps Research Institute Molecular Screening Center, 2013).

Usually IC50 stands for the concentration that inhibits the measured activity by half.

This is one part of the list. Values without a mark were called inactive. Activity calls are given as the source filed them. Cut-off read from the data, not from the text of the source: active = IC50 below about 10 µM; inactive = the rest.

The nature of this test: inhibitors of DNA CAG/GTC TO-PRO-1 complex, dose response, counter-screen for rCAG RNA repeat binder project, biochemical, fluorescence, TO-PRO-1 dye (AID 686960). The note with it: DNA CAG/GTC duplex TO-PRO-1 dye displacement fluorescence.
For the compound `CC(C)(C)C1C/C(=C/c2ccco2)C(=O)/C(=C/c2ccco2)C1` (stereo unspecified), the IC50 was > 29.9 µM.
With `O=C(Cc1ccccc1)Nc1ccc(C(=O)Nc2ccccc2C(=O)O)cc1`, the IC50 was > 29.9 µM.
With `CC(C)c1ccc(CC(=O)N2CCC2(C)C(=O)NS(=O)(=O)c2ccc(C(C)(C)C)cc2)cc1` (stereo unspecified), the IC50 is > 29.9 µM.
The value for `Cc1ccc(S(=O)(=O)N2[C@@H](c3ccc(Br)cc3)C(C(=O)O)=C[C@H]2CC2CCCC2)cc1` was 11.6 µM; that for `O=C(O)c1ccc(NN=CC2=C(N3CCOCC3)/C(=C/c3ccccc3)CC2)cc1` was 11 µM.
In the case of `CO/N=C(\C(=O)N[C@@H]1C(=O)N2C(C(=O)O)=C(COC(C)=O)CS[C@H]12)c1csc(N)n1` (stereo in doubt), the IC50 is 9.89 µM (active).
Then `Cc1ccc(C(C)C)c(OCCSc2nc3ccccc3n2CC(=O)O)c1`, with > 29.9 µM; and `Cc1noc(NS(=O)(=O)c2ccc(NC(=O)c3oc4ccc(F)cc4c3C)cc2)c1C`, with 16.5 µM.
Then `CC1(C(=O)NS(=O)(=O)c2ccc3ccccc3c2)CCN1C(=O)C1(c2ccc(Cl)cc2)CCC1` (stereo unspecified), with 21.2 µM.
Then `COc1ccc(C(=O)Nc2cccc(/C=C(/CCC(=O)O)c3nc4ccccc4s3)c2)cc1`, with 14.2 µM.
Take `COc1ccc(Cc2nnc(SCC(=O)Nc3ccc(C)c(Cl)c3)[nH]c2=O)cc1`: the IC50 is 24.2 µM.
